Screen size: about 340,000 compounds; about 210 (0.062%) were called active. The list comes from a sample in which actives are over-represented; it also holds similar structures and randomly drawn compounds. Values without a mark were called inactive. Cut-off read from the data, not from the text of the source: active = inhibition above about 30% (passing the limit was not always enough); inconclusive = no clear call, values can overlap the other calls.

The assay relates to PvdQ acylase [Pseudomonas aeruginosa LESB58]. The assay is described as follows: P. aeruginosa PvdQ acylase inhibitors, primary screen, biochemical, fluorescence, plate reader and imaging, single point (AID 488965).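 Note: 0% = vehicle neutral wells and 100% = reference inhibitor wells.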 The following applies: purified PvdQ acylase, at 10 µM, hits give high values.
As for `COc1ccc(C(O)(C2CCCCC2)C(CN2CCCC2)c2ccccc2)cc1` (centres undefined), the inhibition is -13.6%.

With `C/C(=N\NC(=O)Cc1ccccc1[N+](=O)[O-])c1cccnc1`, the inhibition is -8.6%.

`Cc1ccccc1N1CC(C(=O)Nc2ccc(S(=O)(=O)N3CCCC3)cc2)CC1=O` (centres undefined): the inhibition was -17.2%.

On to `COCCCNC(=O)/C(C#N)=C/c1c(N2CCCCCC2)nc2ccccn2c1=O`, for which the inhibition was -15.4%.

For the compound `CC1CCN(c2ccc([N+](=O)[O-])cc2C(N)=O)CC1`, the inhibition was -4.82%.

For `Cc1ccc(CNC(=O)CC(NC(=O)c2ccccc2)c2ccccc2)cc1` (centres undefined), the inhibition is -6.05%.

In the case of `CCCCCCNS(=O)(=O)c1ccccc1Br`, the inhibition is -11.4%.

On to `COc1ccc(C(=O)NC2CCN(C(=O)Nc3ccc(F)cc3)CC2)cc1`, for which the inhibition was -6.33%.

On to `ONC(=Nc1ccccc1)c1ccccc1Cl`, for which the inhibition is -2.68%.

Regarding `Cc1cc(Nc2ccc(Br)cc2F)n2ncnc2n1`, the inhibition is -0.336%.

Turning to `CCn1c2ccccc2c2cc(NC(=O)C/C(C)=N/NC(=O)c3ccccc3N)ccc21`, the inhibition was -14.8%.

Regarding `CCC(C)(C)NC(=O)c1cc([N+](=O)[O-])ccc1N1CCCCC1`, the inhibition is 38.9% (active).

In the case of `COc1ccccc1CN1CCCC(N2CCN(c3ccc(F)cc3)CC2)C1` (centres undefined), the inhibition was -5.39%.

In the case of `COC(=O)C[n+]1cccc2ccccc21`, the inhibition is -19.7%.

Turning to `CC(C)CC(COCc1ccc(Cl)cc1)N1CCN(C(=O)c2ccc(C(F)(F)F)cc2)CCC1=O` (centres undefined), the inhibition was -5.2%.

Take `CCOC(=O)N1CCC(=NNC(N)=O)CC1`: the inhibition was 5.61%.

`COc1ccc(OC)c(NC(=O)COC(=O)Cc2ccsc2)c1`: the inhibition is 7.79%.

For `Cc1nnc(SCC(=O)N(C(C)C)C(C)C)nc1C`, the inhibition was -17%.

With `Cc1cc(C)c2c(NC(=O)C3CC3)nn(C)c2n1`, the inhibition was 3.4%.

As to `COc1ccc(S(=O)(=O)N(C)C[C@H]2Oc3ccc(NS(=O)(=O)c4cccs4)cc3CC(=O)N([C@H](C)CO)C[C@H]2C)cc1`, the inhibition was 3.49%.

For `COc1ccc(Cn2cc(CN3CCS(=O)(=O)N(Cc4ccc(-c5cccc(Cl)c5)cc4)C(C)C3=O)nn2)cc1` (centres undefined), the inhibition was 6.04%.

In the case of `Cc1csc(NC(=O)Nc2ccccc2[N+](=O)[O-])n1`, the inhibition is -8.58%.

As to `CCCCN1CC(COc2ccccc2)Oc2cccc(F)c2S1(=O)=O` (centres undefined), the inhibition was -16%.

`O=c1cc(Cl)c2ccccc2n1-c1ccccc1`: the inhibition was -10.1%.

Turning to `O=C(CSc1nnc(-c2cccnc2)n1CCc1ccccc1)NCc1ccccc1`, the inhibition was -11.6%.

As to `COc1ccc(-c2ocnc2C(=O)Nc2ccc3c(c2)CCC3)cc1`, the inhibition is 0.782%.

As for `O=C(Nc1ccc(OCC(=O)N2CCOCC2)cc1)c1cc(F)c(F)cc1Cl`, the inhibition was -15.7%.

As for `Cc1c(C(=O)NC(=S)NCc2cccnc2)oc2ccccc12`, the inhibition was -8.97%.

In the case of `COc1ccc(N(C)C(=O)C2CCN(S(=O)(=O)c3cccc4nsnc34)CC2)cc1`, the inhibition is -10.1%.

`COc1ccccc1C(=O)N(Cc1ccc(C)o1)C1CCS(=O)(=O)C1` (centres undefined): the inhibition is -16.8%.

In the case of `CC1(C)Oc2ccc(C(=O)N3CCOCC3)cc2N(CC(=O)Nc2ccccc2)C1=O`, the inhibition was -16.2%.

`Cc1ccc(NC(=O)CC2C(=O)N(Cc3ccccc3)C(=S)N2NC(=O)c2cccc(F)c2)c(C)c1` (centres undefined): the inhibition was 5.2%.

As to `CC(C)C(=O)Nc1oc(-c2ccccc2)cc1C#N`, the inhibition was 7.27%.

In the case of `Cc1cc(C)cc(NC(=O)N(C)Cc2ccccc2)c1`, the inhibition was -16%.

As for `Cc1ccc(N2CC(C(=O)Nc3cc(Cl)ccc3-n3cncn3)CC2=O)cc1` (centres undefined), the inhibition is -12.4%.

Consider `Cc1ccc(S(=O)(=O)NCCSC(C)(C)C)cc1`, for which the inhibition was 6.35%.

As to `CCOC(=O)N1CCC(Nc2c(NCCCN3CCN(CC)CC3)c(=O)c2=O)CC1`, the inhibition is -6.72%.

Regarding `O=C(c1ccc(-c2ccccc2)cc1)C1CCCN(C(=O)c2cncs2)C1` (centres undefined), the inhibition was 46.5% (active).

As for `Cc1c(NC(=O)c2c([N+](=O)[O-])cnn2C)c(=O)n(-c2ccccc2)n1C`, the inhibition is -9.74%.

In the case of `COc1ccccc1NC(=O)C(C)OC(=O)CC1CCCC1` (centres undefined), the inhibition is -15.2%.

`O=C1C=C(c2cccc(Br)c2)C[C@@H](c2ccc(F)cc2)C1`: the inhibition is 63.4% (active).

As to `O=C(Nc1ccccc1C(=O)N1CCOCC1)c1ccc(CSc2ccccc2)cc1`, the inhibition is -11.3%.

As to `O=C(Nn1cnc2ccccc2c1=O)c1ccc([N+](=O)[O-])cc1Cl`, the inhibition was -2.92%.

Turning to `COc1ccc(-c2nnc(-c3ccc4ccccc4c3)o2)cc1`, the inhibition was -12.7%.

In the case of `Cc1ccc(CNS(=O)(=O)CCNC(=O)c2ccccc2)cc1`, the inhibition was 0.203%.

On to `CNC[C@H](CC1CCCCC1)NC[C@H](NCCC1CCCC1)[C@H](C)O`, for which the inhibition is -4.64%.

Take `O=C(O)c1ccc(OCC2CCCO2)cc1` (centres undefined): the inhibition was -9.45%.

For the compound `CCOc1cccc(OCCCOc2cccc3cccnc23)c1`, the inhibition is -17.7%.

In the case of `CC(C(=O)Nc1ccccc1-c1ccccc1)N1CCOCC1` (centres undefined), the inhibition is 4.97%.

In the case of `CN1CCN(S(=O)(=O)c2ccc(Nc3ccc(F)cc3)nc2)CC1`, the inhibition was 4.04%.

For the compound `CC(=O)Nc1ccc(C(=O)OCC(=O)Nc2ccc([N+](=O)[O-])cc2C(F)(F)F)cc1`, the inhibition was -15.1%.

As for `O=C(CCCN1C(=O)CSc2ncccc21)N1CCN(c2cccc(C(F)(F)F)c2)CC1`, the inhibition is -3.29%.

Turning to `CCSc1nc2sc3c(c2c(=O)n1-c1ccc(C)cc1)CCN(C)C3`, the inhibition was -19.4%.

For the compound `CCOc1cc(C(=O)N(Cc2ccccc2)c2ccc(C)cc2)ccc1OCC(=O)N1CCOCC1`, the inhibition is -12.7%.

In the case of `CCN(CC)c1ccc(NC(=O)c2ccc(Cl)nc2)cc1`, the inhibition is -15.1%.

In the case of `CCCCNC1(C#N)CCN(Cc2ccccc2)CC1`, the inhibition was -10.8%.

Turning to `c1ccc2cc(CCCc3cc4ccccc4cn3)ncc2c1`, the inhibition is 21.2%.

As for `CCOc1ccc(/C(O)=C2/C(=O)C(=O)N(Cc3cccnc3)C2c2ccc(N(C)C)cc2)c(C)c1` (centres undefined), the inhibition is -1.75%.

With `COC(=O)c1c(NC(=O)CN2C(=O)NC(CCc3ccccc3)C2=O)sc2c1CCCCC2` (centres undefined), the inhibition is 2.45%.

`CC1(C)Cc2cccc(OCC(=O)N3CCN(c4ccc([N+](=O)[O-])cc4)CC3)c2O1`: the inhibition was 3.43%.

Turning to `CC(C)=NN1C(=O)c2ccccc2NC1(C)C`, the inhibition is -15.2%.

In the case of `Cc1cc(NC(=O)Nc2ccccc2[N+](=O)[O-])no1`, the inhibition is 62.7% (active).

`COC(=O)Cc1csc(/N=C/c2c(O)n(-c3cccc(C(F)(F)F)c3)c(=O)c3ccccc23)n1`: the inhibition was -13%.

As to `CC(Sc1nnc(Cc2ccc([N+](=O)[O-])cc2)o1)C(N)=O` (centres undefined), the inhibition was 5.89%.

Consider `Cc1cccn2c(CN(C)C3CCCc4ccccc43)c(C(=O)N3CCOCC3)nc12` (centres undefined), for which the inhibition was -1.38%.

Regarding `CCc1ccc(CNC(=O)C2CCN(c3nnc(C)c4c(C)n(-c5ccc(C)cc5)nc34)CC2)cc1`, the inhibition is -8.9%.

On to `Cc1nc2nc(C)c(CCC(=O)N3CCN(c4ccccc4)CC3)c(C)n2n1`, for which the inhibition was -9.01%.

`CN1C(C(=O)NCC2CC2)CC2Cn3c(nc4ccccc43)C21` (centres undefined): the inhibition was -7.73%.

Take `COc1ccc(NC(=O)C2CCC(CNC(=O)[C@@H]3Cc4ccccc4CN3)CC2)cc1` (some centres undefined): the inhibition is -2.14%.

With `COc1ccc(Cn2c(-c3ccc(Cl)cc3)c[n+]3ccccc23)cc1`, the inhibition was -9.83%.

Take `CC(=O)c1nn(-c2ccc(C)cc2)cc1C(=O)c1cccc(Br)c1`: the inhibition was -6.55%.

For `C/C=N/N(c1ccccc1)c1ccccc1`, the inhibition was -15.2%.

Regarding `COc1ccc(CCN(C)C(=O)C23CC4CC(CC(Cl)(C4)C2)C3)cc1OC`, the inhibition was 0.828%.

For the compound `O=C(Nc1c2c(nn1-c1ccc(F)cc1)CS(=O)C2)C12CC3CC(CC(C3)C1)C2` (centres undefined), the inhibition was -15.9%.

Take `O=C(NCc1cccc(Cl)c1)C1CCC(=O)N(C2CC2)C1` (centres undefined): the inhibition was 0.749%.

Turning to `O=C(COC(=O)/C=C/c1cccs1)NC1CCCCC1`, the inhibition was -1.95%.

As for `COc1ccc(CCNC(=O)COc2cc(C)cc3oc(=O)c(C)c(C)c23)cc1OC`, the inhibition is -16.2%.

Consider `C/C(=N\NS(=O)(=O)c1cccc([N+](=O)[O-])c1)c1cc2ccccc2o1`, for which the inhibition was 12.7%.

Consider `COc1ccccc1NS(=O)(=O)c1ccc(C)c(C(=O)NCC(c2ccco2)N(C)C)c1` (centres undefined), for which the inhibition is -1.08%.

For the compound `CCc1ccc(NC(=O)CN2CCC(C(=O)c3ccc(OC)cc3)CC2)cc1`, the inhibition was -11.8%.

In the case of `CC[C@]12c3[nH]c4ccc(Cl)cc4c3CCN1C(=O)[C@@H](CC(=O)NCCCOC)C[C@@H]2C(=O)N1CCN(C(=O)c2ccco2)CC1`, the inhibition was -13.8%.

Turning to `O=C(Nc1ccc(F)cc1)c1cccnc1N1CCOCC1`, the inhibition was -0.858%.

Regarding `CCn1nnnc1SCC(=O)Nc1ccc(N(C)C)cc1`, the inhibition is -8.46%.

With `O=C1CN(C(=O)COC(=O)/C=C/c2ccc(F)cc2)c2ccccc2N1`, the inhibition is -0.579%.

On to `COc1cccc(NC(=O)c2ccccc2N(Cc2ccccc2)S(C)(=O)=O)c1`, for which the inhibition was -17.2%.

For the compound `CN(C)c1nnnn1-c1ccc(Cl)cc1`, the inhibition was -0.634%.

For `COc1cc(OC)cc(-c2cc3ccc(F)cc3cn2)c1`, the inhibition was 8.09%.

Take `CCc1cccc(NC(=O)CCCN2C(=O)C(c3ccccc3)Oc3cccnc32)c1` (centres undefined): the inhibition is -6.79%.

As for `Cn1cc(-c2ccccc2)cc(C#N)c1=O`, the inhibition was -0.186%.

By inhibition is commonly meant the change of the read-out against control, counted positive when it falls.

(Values after PubChem BioAssay AID488965 (Broad Institute, 2010).)
